# Assay results from PubChem BioAssay.
# Activity calls are given as the source filed them. Unless noted, the rule behind the calls is not given here.
# Key:
# [1] = system: Wnt5a (protein binding on small-molecule microarray); test: small molecules binding Wnt5a protein – biophysical, small-molecule microarray, 635/667 nm fluorescence, primary screen (AID 1142); settings: 635 nm fluorescence, higher = more signal;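 note: fluorescence read at 667 nm with signal to noise per printed feature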
# [2] = ATP-based viability of Huh7 replicon cells – cell-based, CellTiter-Glo luminescence, basal, 48 h, cytotoxicity control for HCV replication inhibitor project, primary screen (AID 1143); settings: higher = more signal, called active from +8 up or from −8 down;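 note: Huh7 hepatoma cells carrying a hepatitis C replication reporter with no stimulus; test concentration not given here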
# [3] = Pseudomonas biofilm growth suppression – PAO1 strain, BacTiter-Glo luminescence, LB-PBS, primary screen (AID 1144); settings: P. aeruginosa PAO1 biofilm, 12 h, higher = more signal
# [4] = basal CRE-LacZ reporter activity in PC12 – cell-based, unstimulated, primary screen (AID 1145); settings: no forskolin, luminescence, 4.5 h, higher = more signal, called active from +8 up or from −8 down
# [5] = forskolin-driven CRE-LacZ activity in PC12 – cell-based, CRE-LacZ reporter, forskolin-stimulated, primary screen (AID 1146); settings: luminescence, 4.5 h, higher = more signal, called active from +8 up or from −8 down;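 note: PC12 cells with 6xCRE LacZ reporter stimulated by forskolin 10 µM; beta-galactosidase reporter signal reflecting CREB driven transcription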
# [6] = target: Streptavidin (Streptomyces avidinii) (UniProt P22629); test: compounds binding control protein streptavidin – biophysical, small-molecule microarray, 635/667 nm fluorescence, artefact control for SMM compound annotation, primary screen (AID 1147); settings: higher = more signal;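 note: signal reflects streptavidin binding to arrayed compounds as a control protein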
# Streptavidin (Streptomyces avidinii), sequence (P22629 whole entry, looked up): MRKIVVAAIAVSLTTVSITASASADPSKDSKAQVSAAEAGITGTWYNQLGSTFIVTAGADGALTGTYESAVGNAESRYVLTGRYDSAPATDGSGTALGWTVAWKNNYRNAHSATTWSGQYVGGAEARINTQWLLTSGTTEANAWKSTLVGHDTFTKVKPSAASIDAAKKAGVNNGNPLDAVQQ
# [7] = probe aInhba binding on compound microarray – biochemical, small-molecule microarray, 635/667 nm fluorescence, primary screen (AID 1148); settings: higher = more signal;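 note: score merges 667nm spot fluorescence with signal-to-noise for antibody binding to printed compounds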
# Torsin-1A (Homo sapiens) [8] = target: Torsin-1A (Homo sapiens) (UniProt O14656); test: TOR1A wild-type binding on microarray – cell lysate, small-molecule microarray, lysate, 635/667 nm, primary screen (AID 1149); settings: COS7 hTOR1A-WT lysate, 635 nm fluorescence, higher = more signal
# Torsin-1A (Homo sapiens), sequence (O14656 whole entry, looked up): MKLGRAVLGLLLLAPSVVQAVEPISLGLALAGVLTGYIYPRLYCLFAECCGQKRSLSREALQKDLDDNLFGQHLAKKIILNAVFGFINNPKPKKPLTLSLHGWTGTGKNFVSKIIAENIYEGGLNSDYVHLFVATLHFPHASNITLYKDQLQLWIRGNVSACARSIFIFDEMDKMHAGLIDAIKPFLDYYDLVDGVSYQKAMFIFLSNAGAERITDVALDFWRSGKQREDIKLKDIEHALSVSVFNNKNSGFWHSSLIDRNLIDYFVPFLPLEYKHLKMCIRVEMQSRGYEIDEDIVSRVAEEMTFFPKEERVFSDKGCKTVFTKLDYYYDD
# Torsin-1A (Homo sapiens) [9] = target: Torsin-1A (Homo sapiens) (UniProt O14656); test: torsin A mutant lysate binding on microarrays – cell lysate, small-molecule microarray, COS7 lysate, 635/667 nm fluorescence, primary screen (AID 1150); settings: COS7 hTOR1A mutant lysate, 635 nm fluorescence, higher = more signal;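 note: score pools 667 nm emission and signal to noise measuring lysate protein binding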
# [10] = system: Sonic hedgehog protein (Shh); test: Sonic hedgehog microarray binding compounds – biochemical, small-molecule microarray, 635/667 nm fluorescence, primary screen (AID 1151); settings: 635 nm fluorescence, higher = more signal;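 note: Shh protein binding to compounds spotted on small-molecule microarray slides; score combines spot fluorescence intensity with signal-to-noise across triplicate slides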
# [11] = optical density shifts of acrAB sulA E. coli – strain DRC41, OD650, 48 h, E. coli filamentation inducer project, primary screen (AID 1152); settings: higher = more signal, called active from +8 up or from −8 down;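 note: E. coli MC1000 strain DRC41 lacking acrAB efflux pump and sulA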
# [12] = probe aLefty1 binding on compound microarray – biochemical, small-molecule microarray, 635/667 nm fluorescence, primary screen (AID 1153); settings: higher = more signal;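 note: score merges spot fluorescence with signal-to-noise ratio from the scanned slide images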
# [13] = plasmodial surface anion channel blockers, osmotic lysis – cell-based, P. falciparum Indochina, OD700, 1 h, primary screen (AID 1154); settings: P. falciparum Indochina infected RBC osmotic lysis, higher = more signal, called active from +8 up or from −8 down
# [14] = plasmodial surface anion channel blockers, osmotic lysis – cell-based, P. falciparum Indochina, OD700, 2 h, primary screen (AID 1155);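 note: lysis reports solute entry through the parasite surface anion channel PSAC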; settings: P. falciparum Indochina infected erythrocytes, higher = more signal, called active from +8 up or from −8 down
# [15] = changes in parasitized red cell lysis, either direction – P. falciparum Indochina, OD700, 3 h, PSAC antagonist project, primary screen (AID 1156); settings: P. falciparum-infected erythrocytes, osmotic lysis, higher = more signal, called active from +8 up or from −8 down
# [16] = plasmodial surface anion channel blockers, osmotic lysis – cell-based, P. falciparum Indochina, OD700, 18 h, primary screen (AID 1157); settings: P. falciparum Indochina infected erythrocytes, osmotic lysis OD700, 18 h; higher = more signal, called active from +8 up or from −8 down
# [17] = S6 kinase pathway phospho-S6 level changes – cell-based, A549, cytoblot, luminescence, serum-stimulated, primary screen (AID 1158); settings: 5 h, higher = more signal;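 note: serum-stimulated A549 lung adenocarcinoma cells; signal is phosphorylated S6 detected by cytoblot immunostaining with HRP secondary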
# [18] = target: NADPH oxidase 2 (Homo sapiens) (UniProt P04839); test: compounds shifting NOX2 Amplex Red fluorescence – cell-based, HEK293-NOX2, PMA-stimulated, NOX inhibitor project, primary screen (AID 1159); settings: 45 min, higher = more signal, called active from +8 up or from −8 down; note: test concentration not given here
# NADPH oxidase 2 (Homo sapiens), sequence (P04839 whole entry, looked up): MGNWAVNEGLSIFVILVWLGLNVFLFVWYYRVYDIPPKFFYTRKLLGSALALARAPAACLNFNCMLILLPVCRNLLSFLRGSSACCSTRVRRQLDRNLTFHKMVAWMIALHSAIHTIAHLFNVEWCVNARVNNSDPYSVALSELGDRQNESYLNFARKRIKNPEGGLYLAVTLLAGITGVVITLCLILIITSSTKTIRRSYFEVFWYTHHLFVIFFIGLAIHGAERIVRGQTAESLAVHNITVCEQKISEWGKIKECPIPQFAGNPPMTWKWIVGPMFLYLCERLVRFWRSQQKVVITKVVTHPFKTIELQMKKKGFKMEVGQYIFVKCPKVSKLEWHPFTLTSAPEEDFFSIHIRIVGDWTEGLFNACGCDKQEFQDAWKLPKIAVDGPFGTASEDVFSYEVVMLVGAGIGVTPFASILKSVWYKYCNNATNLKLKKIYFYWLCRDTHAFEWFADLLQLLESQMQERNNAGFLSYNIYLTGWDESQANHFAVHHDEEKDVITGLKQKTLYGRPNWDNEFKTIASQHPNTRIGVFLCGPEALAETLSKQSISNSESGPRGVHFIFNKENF
# [19] = target: NADPH oxidase 4 (Homo sapiens) (UniProt Q9NPH5); test: compounds shifting NOX4 Amplex Red fluorescence – cell-based, HEK293-NOX4, tetracycline-induced, NOX inhibitor project, primary screen (AID 1160); settings: HEK293-NOX4, Amplex Red H2O2 fluorescence, 45 min; higher = more signal, called active from +8 up or from −8 down
# NADPH oxidase 4 (Homo sapiens), sequence (Q9NPH5 whole entry, looked up): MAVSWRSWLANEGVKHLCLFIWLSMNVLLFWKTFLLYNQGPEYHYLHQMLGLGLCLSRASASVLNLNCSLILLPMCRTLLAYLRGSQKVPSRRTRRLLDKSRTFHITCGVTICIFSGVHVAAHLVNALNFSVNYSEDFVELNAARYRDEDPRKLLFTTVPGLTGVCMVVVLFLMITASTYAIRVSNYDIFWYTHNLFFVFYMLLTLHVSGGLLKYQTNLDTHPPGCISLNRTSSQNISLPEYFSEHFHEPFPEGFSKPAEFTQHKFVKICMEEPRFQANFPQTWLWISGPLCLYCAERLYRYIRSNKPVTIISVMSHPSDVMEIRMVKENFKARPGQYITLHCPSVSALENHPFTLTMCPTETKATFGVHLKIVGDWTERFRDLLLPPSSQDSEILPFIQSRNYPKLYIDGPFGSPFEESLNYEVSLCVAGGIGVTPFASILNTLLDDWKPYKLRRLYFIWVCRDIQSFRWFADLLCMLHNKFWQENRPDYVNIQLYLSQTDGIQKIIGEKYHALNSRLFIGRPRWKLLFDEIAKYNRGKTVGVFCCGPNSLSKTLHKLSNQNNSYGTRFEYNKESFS
# [20] = target: NADPH oxidase 5 (Homo sapiens) (UniProt Q96PH1); test: compounds shifting NOX5 Amplex Red fluorescence – cell-based, HEK293-NOX5, NOX inhibitor project, primary screen (AID 1161); settings: HEK293-NOX5, ionomycin, 45 min, higher = more signal
# NADPH oxidase 5 (Homo sapiens), sequence (Q96PH1 whole entry, looked up): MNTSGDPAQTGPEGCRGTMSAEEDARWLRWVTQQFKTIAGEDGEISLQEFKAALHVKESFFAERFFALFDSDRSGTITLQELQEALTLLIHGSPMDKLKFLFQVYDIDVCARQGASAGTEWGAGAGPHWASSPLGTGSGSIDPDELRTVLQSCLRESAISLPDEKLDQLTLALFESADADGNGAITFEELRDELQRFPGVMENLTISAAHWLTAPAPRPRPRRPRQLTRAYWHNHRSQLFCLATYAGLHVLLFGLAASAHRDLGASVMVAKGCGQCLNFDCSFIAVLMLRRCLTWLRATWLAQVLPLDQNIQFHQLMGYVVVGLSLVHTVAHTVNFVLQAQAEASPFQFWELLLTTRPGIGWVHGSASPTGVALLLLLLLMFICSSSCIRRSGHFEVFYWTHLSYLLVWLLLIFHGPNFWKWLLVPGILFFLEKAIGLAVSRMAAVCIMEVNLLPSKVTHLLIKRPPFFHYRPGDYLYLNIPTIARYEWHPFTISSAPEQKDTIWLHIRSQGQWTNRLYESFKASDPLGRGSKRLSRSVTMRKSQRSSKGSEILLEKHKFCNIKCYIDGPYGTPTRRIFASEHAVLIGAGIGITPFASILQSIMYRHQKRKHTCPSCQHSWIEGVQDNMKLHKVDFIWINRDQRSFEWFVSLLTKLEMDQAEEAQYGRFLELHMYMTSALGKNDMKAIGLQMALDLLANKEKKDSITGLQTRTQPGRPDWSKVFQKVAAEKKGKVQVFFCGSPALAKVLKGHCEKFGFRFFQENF
SMILES,composite z-score [1],z-score [2],z-score [3],z-score [4],z-score [5],composite z-score [6],composite z-score [7],composite z-score (Torsin-1A (Homo sapiens) [8]),composite z-score (Torsin-1A (Homo sapiens) [9]),composite z-score [10],z-score [11],composite z-score [12],z-score [13],z-score [14],z-score [15],z-score [16],z-score [17],z-score [18],z-score [19],z-score [20]
NC(=O)[C@@H]1[C@H]2C(=O)O[C@H](c3ccccc3)[C@H](c3ccccc3)N2[C@H](c2ccc(O)cc2)[C@@]12C(=O)Nc1ccc(C#CC3=CCCCC3)cc12,0.0867,-5.11 (inactive),0.403 (inactive),1.17 (inactive),0.117 (inactive),-0.102,0.468,0.558,0.281,2,-1.1 (inactive),1.47,1.78 (inactive),1.07 (inactive),-0.491 (inactive),1.27 (inactive),-0.7,0.615 (inactive),0.196 (inactive),-0.325
C=C(CCCC)/C(=C/C[C@@H](OC(C)=O)c1ccccc1OCCO)c1cc(C(=O)OC)ccc1OC,-0.115,-0.774 (inactive),-0.341 (inactive),16 (active),-1.14 (inactive),-0.478,-0.15,0.0851,0.0547,0.566,0.725 (inactive),-0.239,27.1 (active),11.2 (active),2.14 (inactive),1.71 (inactive),-0.733,1.27 (inactive),0.282 (inactive),-1.36
COc1ccc(CCNC(=O)[C@@]2(C)c3ccccc3C(=O)N(c3ccc(C)cn3)[C@H]2c2ccc(CO)cc2)cc1,-0.49,-0.998 (inactive),-0.604 (inactive),-0.0888 (inactive),-0.371 (inactive),-0.712,-0.183,-2.16,-1.44,-0.797,-0.246 (inactive),-0.0378,2.01 (inactive),-0.1 (inactive),0.825 (inactive),0.156 (inactive),-0.0316,-0.911 (inactive),-0.78 (inactive),-1.81
COc1ccc([Si](C)(C)[C@@H]2[C@@H](CCn3cc([C@H](O)c4ccccc4)nn3)O[C@]3(C(=O)N(Cc4cccc(N5CCC5=O)c4)c4ccccc43)[C@H]2C)cc1,-0.166,-2.43 (inactive),-1.1 (inactive),-0.272 (inactive),-0.144 (inactive),0.0185,-0.0477,0.423,0.0953,0.71,-0.811 (inactive),-0.144,10.4 (active),2.06 (inactive),0.538 (inactive),0.989 (inactive),0.135,0.702 (inactive),1.4 (inactive),2.32
CC(C)[Si](C#CCCCC#N)(Oc1ccccc1Br)C(C)C,0.0696,-0.0761 (inactive),0.0648 (inactive),-0.519 (inactive),-0.0887 (inactive),0.525,-0.15,0.42,0.222,0.544,-0.4 (inactive),-0.104,0.614 (inactive),1.01 (inactive),-0.494 (inactive),0.823 (inactive),-0.49,-0.273 (inactive),-0.161 (inactive),-0.18
CC(C)[Si](C#CCCCC#N)(O[C@H](c1ccccc1)c1cn(Cc2cccc(Cl)c2)nn1)C(C)C,0.182,-2.2 (inactive),-0.603 (inactive),-0.215 (inactive),-0.859 (inactive),-0.0708,0.0614,1.42,0.392,1.21,1.65 (inactive),0.0496,0.614 (inactive),1.24 (inactive),-0.187 (inactive),1.04 (inactive),0.573,-6.2 (inactive),0.194 (inactive),0.528
COc1cc(OC)c(C(O)C2C=CC3C(=O)NC(=O)C3N2Nc2ccccn2)cc1Br (stereo not given),0.364,0.996 (inactive),-0.874 (inactive),-0.326 (inactive),-0.527 (inactive),-0.118,-0.0791,-0.105,0.197,0.754,-0.718 (inactive),-0.172,1.54 (inactive),0.783 (inactive),0.332 (inactive),0.876 (inactive),-0.732,-0.0691 (inactive),-2.81 (inactive),-2.05
COCCCNC(=O)[C@@]1(Sc2ccc(C)cc2)CC(=O)N(Cc2ccccc2Cl)[C@@H]1c1ccc(CO)cc1,0.349,-4.58 (inactive),-0.915 (inactive),-0.374 (inactive),1.09 (inactive),0.584,-0.0331,0.607,0.582,2.02,0.864 (inactive),-0.0011,0.38 (inactive),-0.91 (inactive),0.712 (inactive),-1.83 (inactive),2.14,-2.58 (inactive),-1.22 (inactive),-2.91
